Source: the supplement of paper PMC10849652
About 7,900 targets were measured; listed, in parts, are those with a hit and a random draw of the rest. About 0.6% of all pairs of compound and target were hits.

Columns and labels:
Assay in all cases: log2 fold change, soluble protein after heating vs DMSO (PISA); higher = thermal stabilisation; K562 cells, 10 uM, 30 min; active = over 0.2 and 3.5 SD of the protein, either way, in both replicates (recomputed)
[1] = compound: CS(=O)(=O)c1ccc(-c2cnc(N)c(C(=O)Nc3ccccc3)n2)cc1
Summary of the method: (§1)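 Thermal stability values are relative to control samples and come from duplicates. They are expressed as log2 fold changes. For measurement, K562 cells (2×10^6 cells/mL) received 10 μM compound for 30 min, and aliquots were heated for 3 min over 48°C-58°C, pooled, and extracted at 4°C in PBS with 0.5% NP-40. Soluble protein, the supernatant after 21,000xg for 90 min, was quantified by TMTpro 16plex LC-MS/MS with equalised channel sums.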

crizotinib = compound: C[C@@H](Oc1cc(-c2cnn(C3CCNCC3)c2)cnc1N)c1c(Cl)ccc(F)c1Cl [crizotinib]
Summary of the method: as §1

[2] = compound: C[C@@H]1COCCN1C2=NC(=NC(=C2)C3(CC3)S(=O)(=O)C)C4=C5C=CNC5=CC=C4
Summary of the method: as §1

[3] = compound: C[C@H](C1=CC=C(C=C1)C(=O)NC2=C3C=CNC3=NC=C2)N
Summary of the method: as §1

duvelisib = compound: C[C@H](Nc1ncnc2nc[nH]c12)c1cc2cccc(Cl)c2c(=O)n1-c1ccccc1 [duvelisib]
Summary of the method: as §1

gandotinib = compound: Cc1cc(Nc2cc(CN3CCOCC3)c3nc(C)c(Cc4ccc(Cl)cc4F)n3n2)n[nH]1 [gandotinib]
Summary of the method: as §1

tozasertib = compound: Cc1cc(Nc2cc(N3CCN(C)CC3)nc(Sc3ccc(NC(=O)C4CC4)cc3)n2)n[nH]1 [tozasertib]
Summary of the method: as §1

[4] = compound: Cc1cc(SCc2sc(-c3ccc(C(F)(F)F)cc3)nc2C)ccc1OCC(=O)O
Summary of the method: as §1

doramapimod = compound: Cc1ccc(-n2nc(C(C)(C)C)cc2NC(=O)Nc2ccc(OCCN3CCOCC3)c3ccccc23)cc1 [doramapimod]
Summary of the method: as §1

ispinesib = compound: Cc1ccc(C(=O)N(CCCN)[C@@H](c2nc3cc(Cl)ccc3c(=O)n2Cc2ccccc2)C(C)C)cc1 [ispinesib]
Summary of the method: as §1

Measured: log2 fold change

DNAH11 (UniProt Q96DT5)
active: [3] 0.695
inactive: [1] -0.054 | crizotinib 0.071 | [2] 0.062 | duvelisib 0.073 | gandotinib 0.104 | tozasertib -0.165 | [4] -0.069 | doramapimod 0.037 | ispinesib -0.125

DSN1 (UniProt Q9H410)
inactive: [1] -0.015 | crizotinib -0.016 | [2] 0.086 | [3] -0.05 | duvelisib 0.098 | tozasertib 0.026 | [4] -0.07 | doramapimod 0.007 | ispinesib 0.055

ELF1 (UniProt P32519)
Sequence of UniProt P32519 (P32519 whole entry, looked up): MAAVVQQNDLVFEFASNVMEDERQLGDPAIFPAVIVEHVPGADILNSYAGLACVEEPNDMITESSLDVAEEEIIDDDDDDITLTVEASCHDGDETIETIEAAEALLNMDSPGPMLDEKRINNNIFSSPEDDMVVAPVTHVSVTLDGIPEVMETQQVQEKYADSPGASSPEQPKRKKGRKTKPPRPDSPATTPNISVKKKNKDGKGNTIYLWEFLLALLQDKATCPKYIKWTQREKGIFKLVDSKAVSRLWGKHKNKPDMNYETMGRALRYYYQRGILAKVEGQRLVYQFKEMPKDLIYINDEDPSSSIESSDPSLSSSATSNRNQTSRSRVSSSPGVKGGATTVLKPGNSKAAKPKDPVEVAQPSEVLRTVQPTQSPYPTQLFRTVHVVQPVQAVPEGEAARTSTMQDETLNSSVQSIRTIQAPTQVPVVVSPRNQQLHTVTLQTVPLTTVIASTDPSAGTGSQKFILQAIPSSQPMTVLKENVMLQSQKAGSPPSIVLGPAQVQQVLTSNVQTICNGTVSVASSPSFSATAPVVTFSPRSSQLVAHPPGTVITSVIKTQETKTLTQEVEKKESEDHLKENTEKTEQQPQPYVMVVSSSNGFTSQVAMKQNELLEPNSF
inactive: [1] 0.093 | crizotinib -0.06 | [2] -0.006 | [3] -0.007 | duvelisib 0.032 | tozasertib 0.008 | [4] 0.057 | doramapimod -0.039 | ispinesib -0.038

EZH2 isoform 2 (UniProt Q15910)
inactive: [1] -0.012 | crizotinib -0.196 | [2] -0.039 | [3] 0.072 | duvelisib -0.112 | tozasertib -0.12 | [4] 0.279 | doramapimod 0.095

FAM207A (UniProt Q9NSI2)
inactive: [1] 0.009 | crizotinib 0.075 | [2] 0.08 | duvelisib 0.128 | gandotinib -0.039 | tozasertib 0.053 | [4] -0.098 | doramapimod 0.101 | ispinesib -0.077

DNM2 isoform 4 (UniProt P50570)
inactive: [1] -0.302 | crizotinib -0.087 | [2] -0.039 | [3] -0.087 | duvelisib 0.159 | gandotinib 0.126 | [4] 0.5 | doramapimod -0.203 | ispinesib 0.092

EXOC7 (UniProt Q9UPT5)
inactive: [1] -0.062 | crizotinib -0.25 | [2] -0.028 | [3] 0.034 | duvelisib 0.027 | gandotinib -0.122 | tozasertib 0.027 | [4] 0.05 | doramapimod -0.029
active: ispinesib -0.346

E2F4 (UniProt Q16254)
inactive: [1] 0.04 | crizotinib -0.029 | [2] 0.024 | [3] -0.095 | duvelisib 0.027 | gandotinib -0.034 | tozasertib 0.086 | [4] -0.019 | doramapimod 0.024 | ispinesib -0.103

EIF4E2 (UniProt O60573)
inactive: [1] 0.151 | crizotinib -0.018 | [2] -0.027 | [3] 0.085 | duvelisib 0.037 | tozasertib 0.044 | [4] 0.07 | doramapimod -0.069 | ispinesib -0.087

EXOSC10 (UniProt Q01780)
Sequence of UniProt Q01780 (Q01780 whole entry, looked up): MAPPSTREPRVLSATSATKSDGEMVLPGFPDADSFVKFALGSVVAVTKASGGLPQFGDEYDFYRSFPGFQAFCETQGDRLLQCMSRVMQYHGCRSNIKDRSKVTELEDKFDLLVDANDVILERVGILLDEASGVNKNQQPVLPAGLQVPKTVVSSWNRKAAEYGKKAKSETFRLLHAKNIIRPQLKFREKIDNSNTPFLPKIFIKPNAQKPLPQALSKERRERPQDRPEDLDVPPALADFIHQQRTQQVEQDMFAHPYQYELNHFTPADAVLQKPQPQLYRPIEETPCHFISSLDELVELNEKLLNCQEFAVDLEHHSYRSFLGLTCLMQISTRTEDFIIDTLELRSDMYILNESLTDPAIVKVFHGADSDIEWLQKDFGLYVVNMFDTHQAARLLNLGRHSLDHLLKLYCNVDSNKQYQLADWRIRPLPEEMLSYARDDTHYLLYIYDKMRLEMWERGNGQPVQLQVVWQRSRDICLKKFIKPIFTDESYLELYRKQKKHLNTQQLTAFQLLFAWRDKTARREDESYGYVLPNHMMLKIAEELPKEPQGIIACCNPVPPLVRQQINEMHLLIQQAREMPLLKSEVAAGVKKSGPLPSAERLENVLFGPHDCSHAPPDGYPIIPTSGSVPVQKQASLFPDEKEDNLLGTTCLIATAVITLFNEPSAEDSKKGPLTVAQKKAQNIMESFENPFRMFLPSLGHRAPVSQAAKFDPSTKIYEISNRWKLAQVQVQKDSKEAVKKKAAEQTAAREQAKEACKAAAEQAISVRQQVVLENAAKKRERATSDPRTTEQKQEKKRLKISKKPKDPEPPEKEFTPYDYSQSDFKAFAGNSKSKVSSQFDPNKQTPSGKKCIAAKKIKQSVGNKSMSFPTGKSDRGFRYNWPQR
inactive: [1] 0.126 | crizotinib 0.043 | [2] 0.063 | [3] -0.015 | duvelisib 0.09 | gandotinib 0.527 | tozasertib -0.118 | [4] -0.138 | doramapimod 0.097 | ispinesib -0.441

FAM3A (UniProt P98173)
inactive: [1] 0.01 | crizotinib -0.071 | [2] 0.07 | [3] 0.01 | duvelisib 0.006 | gandotinib 0.014 | tozasertib -0.025 | [4] -0.075 | doramapimod 0.009 | ispinesib -0.065

DDX4 (UniProt Q9NQI0)
Sequence of UniProt Q9NQI0 (Q9NQI0 whole entry, looked up): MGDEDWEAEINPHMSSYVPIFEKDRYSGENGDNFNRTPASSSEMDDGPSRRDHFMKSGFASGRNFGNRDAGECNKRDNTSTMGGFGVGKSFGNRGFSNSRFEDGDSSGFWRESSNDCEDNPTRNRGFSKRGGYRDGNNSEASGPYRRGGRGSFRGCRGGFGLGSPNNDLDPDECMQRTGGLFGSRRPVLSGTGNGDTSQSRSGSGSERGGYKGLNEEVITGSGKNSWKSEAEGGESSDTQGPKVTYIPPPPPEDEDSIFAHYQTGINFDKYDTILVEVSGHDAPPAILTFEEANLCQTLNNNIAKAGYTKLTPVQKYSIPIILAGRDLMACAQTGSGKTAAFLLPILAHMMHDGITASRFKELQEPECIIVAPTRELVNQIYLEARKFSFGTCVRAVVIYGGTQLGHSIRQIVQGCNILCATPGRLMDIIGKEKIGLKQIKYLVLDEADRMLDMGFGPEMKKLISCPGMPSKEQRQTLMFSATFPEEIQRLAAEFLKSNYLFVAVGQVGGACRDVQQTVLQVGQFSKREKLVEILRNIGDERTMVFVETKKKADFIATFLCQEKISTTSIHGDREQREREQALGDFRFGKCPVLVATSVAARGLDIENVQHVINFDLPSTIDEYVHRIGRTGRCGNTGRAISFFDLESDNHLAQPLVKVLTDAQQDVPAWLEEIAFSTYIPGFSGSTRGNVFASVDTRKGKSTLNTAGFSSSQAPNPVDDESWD
inactive: [1] 0 | crizotinib 0.018 | [2] 0.013 | [3] 0.544 | duvelisib 0.265 | gandotinib 0.112 | tozasertib -0.042 | [4] -0.232 | doramapimod -0.021 | ispinesib -0.529

DUS3L (UniProt Q96G46)
inactive: [1] -0.015 | crizotinib 0.112 | [2] 0.019 | [3] -0.075 | duvelisib -0.005 | gandotinib -0.027 | tozasertib 0.043 | [4] 0.022 | doramapimod 0.033 | ispinesib 0

EDEM2 (UniProt Q9BV94)
Sequence of UniProt Q9BV94 (Q9BV94 whole entry, looked up): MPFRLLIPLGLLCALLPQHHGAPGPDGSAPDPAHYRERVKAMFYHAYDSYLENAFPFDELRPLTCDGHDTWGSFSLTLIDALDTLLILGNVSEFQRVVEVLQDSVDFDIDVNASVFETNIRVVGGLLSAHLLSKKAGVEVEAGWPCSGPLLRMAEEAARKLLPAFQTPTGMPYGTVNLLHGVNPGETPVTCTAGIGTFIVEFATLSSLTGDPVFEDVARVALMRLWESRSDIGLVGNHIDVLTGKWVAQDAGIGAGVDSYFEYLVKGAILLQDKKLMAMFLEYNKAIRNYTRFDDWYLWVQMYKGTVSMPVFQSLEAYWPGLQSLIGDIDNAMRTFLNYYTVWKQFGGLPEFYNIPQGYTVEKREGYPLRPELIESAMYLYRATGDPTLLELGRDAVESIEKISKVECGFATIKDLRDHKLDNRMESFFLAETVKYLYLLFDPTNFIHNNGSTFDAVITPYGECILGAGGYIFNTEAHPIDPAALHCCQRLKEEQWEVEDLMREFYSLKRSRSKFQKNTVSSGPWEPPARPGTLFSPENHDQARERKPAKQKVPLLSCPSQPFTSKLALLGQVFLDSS
inactive: [1] 0.036 | crizotinib 0.024 | [2] -0.119 | [3] 0.163 | duvelisib -0.074 | gandotinib -0.081 | tozasertib -0.015 | [4] 0.111 | doramapimod 0.065 | ispinesib -0.04

DBT (UniProt P11182)
Sequence of UniProt P11182 (P11182 whole entry, looked up): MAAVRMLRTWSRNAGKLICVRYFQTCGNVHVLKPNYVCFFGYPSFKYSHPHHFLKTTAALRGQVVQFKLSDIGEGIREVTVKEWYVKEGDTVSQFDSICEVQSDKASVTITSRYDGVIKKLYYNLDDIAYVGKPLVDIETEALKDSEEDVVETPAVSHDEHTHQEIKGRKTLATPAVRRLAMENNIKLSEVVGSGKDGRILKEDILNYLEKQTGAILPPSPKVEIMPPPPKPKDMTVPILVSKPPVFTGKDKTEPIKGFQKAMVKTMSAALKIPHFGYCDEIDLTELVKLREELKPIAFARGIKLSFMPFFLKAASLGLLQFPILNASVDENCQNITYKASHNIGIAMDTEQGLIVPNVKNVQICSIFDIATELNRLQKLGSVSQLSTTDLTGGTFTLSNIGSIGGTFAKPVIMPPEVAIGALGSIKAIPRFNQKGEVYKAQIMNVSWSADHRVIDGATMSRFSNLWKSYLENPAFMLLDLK
inactive: [1] -0.024 | crizotinib -0.01 | [2] -0.014 | [3] 0.054 | duvelisib 0.04 | gandotinib 0.005 | tozasertib 0.038 | [4] -0.042 | doramapimod 0.029 | ispinesib 0.009

FADS1, A0A0A0MR51
active: gandotinib 0.434 | ispinesib -0.252
inactive: [1] 0.096 | crizotinib -0.049 | [2] -0.019 | [3] -0.026 | duvelisib 0.016 | tozasertib -0.011 | [4] -0.007 | doramapimod 0

EOGT (UniProt Q5NDL2)
inactive: [1] 0.052 | crizotinib 0 | [2] -0.054 | [3] 0.069 | duvelisib 0.045 | gandotinib -0.003 | tozasertib -0.05 | [4] -0.137 | doramapimod 0.068 | ispinesib -0.006

ECPAS (UniProt Q5VYK3)
inactive: [1] 0 | crizotinib -0.18 | [2] 0.01 | [3] 0.081 | duvelisib 0.024 | gandotinib -0.115 | tozasertib 0.048 | [4] 0.099 | doramapimod -0.032 | ispinesib -0.016

DMAC1 (UniProt Q96GE9)
Sequence of UniProt Q96GE9 (Q96GE9 whole entry, looked up): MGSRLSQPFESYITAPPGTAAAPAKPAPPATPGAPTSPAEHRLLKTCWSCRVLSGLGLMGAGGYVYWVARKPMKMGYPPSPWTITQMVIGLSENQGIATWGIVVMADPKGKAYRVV
inactive: [1] 0.023 | crizotinib 0.034 | [2] 0.037 | [3] 0.005 | duvelisib 0.166 | gandotinib -0.087 | tozasertib -0.153 | [4] -0.22 | doramapimod 0.066 | ispinesib -0.108

EEF1D isoform 2 (UniProt P29692)
Sequence of UniProt P29692 (P29692 whole entry, looked up): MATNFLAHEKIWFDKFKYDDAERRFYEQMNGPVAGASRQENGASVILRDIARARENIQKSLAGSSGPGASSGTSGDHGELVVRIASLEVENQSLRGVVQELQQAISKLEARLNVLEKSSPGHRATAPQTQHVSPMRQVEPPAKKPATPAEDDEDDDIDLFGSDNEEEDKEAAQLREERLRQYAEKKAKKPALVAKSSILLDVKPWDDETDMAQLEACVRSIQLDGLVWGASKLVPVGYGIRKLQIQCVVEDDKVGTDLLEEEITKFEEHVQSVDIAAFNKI
inactive: [1] 0.043 | crizotinib 0.004 | [2] -0.028 | [3] 0.066 | duvelisib -0.011 | gandotinib -0.057 | tozasertib 0.038 | [4] 0.04 | doramapimod 0.026 | ispinesib -0.055

DCP2 (UniProt Q8IU60)
inactive: [1] -0.211 | [2] 0.119 | [3] 0.009 | duvelisib -0.049 | tozasertib 0.219 | [4] 0.095 | doramapimod 0.147 | ispinesib -0.045
active: crizotinib 0.779

DCAF10 (UniProt Q5QP82)
inactive: [1] 0.036 | crizotinib 0.007 | [2] 0.037 | [3] 0.017 | duvelisib -0.046 | gandotinib -0.15 | tozasertib 0.007 | [4] -0.098 | doramapimod 0.055 | ispinesib -0.059

EIF3J isoform 2 (UniProt O75822)
Sequence of UniProt O75822 (O75822 whole entry, looked up): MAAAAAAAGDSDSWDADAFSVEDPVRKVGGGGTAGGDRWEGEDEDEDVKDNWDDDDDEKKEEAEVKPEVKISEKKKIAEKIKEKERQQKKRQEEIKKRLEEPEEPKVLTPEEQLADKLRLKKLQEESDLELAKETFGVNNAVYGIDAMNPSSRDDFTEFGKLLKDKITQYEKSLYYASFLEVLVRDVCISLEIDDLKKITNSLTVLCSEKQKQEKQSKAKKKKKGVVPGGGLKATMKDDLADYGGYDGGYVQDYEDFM
inactive: [1] 0.035 | crizotinib 0.049 | [2] -0.043 | duvelisib 0.161 | tozasertib -0.136 | [4] -0.038 | doramapimod 0.011

ELAC1 (UniProt Q9H777)
inactive: [1] -0.045 | crizotinib 0.011 | [2] -0.13 | [3] -0.137 | duvelisib 0.062 | gandotinib -0.021 | [4] 0.004 | doramapimod 0.007

DNAJC24 (UniProt Q6P3W2)
Sequence of UniProt Q6P3W2 (Q6P3W2 whole entry, looked up): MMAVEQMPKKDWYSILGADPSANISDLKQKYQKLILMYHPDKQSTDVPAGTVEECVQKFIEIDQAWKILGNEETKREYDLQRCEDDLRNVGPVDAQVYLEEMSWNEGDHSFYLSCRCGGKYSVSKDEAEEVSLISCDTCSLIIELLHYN
inactive: [1] -0.054 | crizotinib 0.055 | [2] -0.031 | [3] -0.004 | duvelisib -0.028 | tozasertib 0.05 | [4] -0.024 | doramapimod 0.038 | ispinesib 0.01

FAM177A1 isoform 2 (UniProt Q8N128)
Sequence of UniProt Q8N128 (Q8N128 whole entry, looked up): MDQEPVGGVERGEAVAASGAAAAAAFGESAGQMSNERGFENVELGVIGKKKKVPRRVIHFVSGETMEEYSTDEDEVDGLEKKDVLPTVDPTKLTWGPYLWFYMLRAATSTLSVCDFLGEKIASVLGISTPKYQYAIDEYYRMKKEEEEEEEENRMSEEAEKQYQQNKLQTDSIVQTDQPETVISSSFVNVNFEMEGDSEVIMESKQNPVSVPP
inactive: [1] 0.018 | crizotinib -0.109 | [2] 0.059 | [3] -0.063 | duvelisib 0.012 | gandotinib -0.102 | tozasertib -0.072 | [4] -0.027 | doramapimod -0.012 | ispinesib -0.082

DCAF16 (UniProt Q9NXF7)
Sequence of UniProt Q9NXF7 (Q9NXF7 whole entry, looked up): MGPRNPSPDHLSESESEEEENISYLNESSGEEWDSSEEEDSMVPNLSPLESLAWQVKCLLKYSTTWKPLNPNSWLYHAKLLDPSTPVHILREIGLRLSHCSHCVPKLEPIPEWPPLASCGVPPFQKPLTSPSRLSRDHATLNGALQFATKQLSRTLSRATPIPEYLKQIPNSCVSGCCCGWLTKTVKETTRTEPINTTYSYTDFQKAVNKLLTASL
inactive: [1] 0.058 | crizotinib 0.001 | [2] 0.176 | [3] -0.103 | duvelisib 0.054 | gandotinib 0.069 | tozasertib 0.079 | [4] 0.17 | doramapimod -0.005 | ispinesib 0.036

FAM118B (UniProt Q9BPY3)
Sequence of UniProt Q9BPY3 (Q9BPY3 whole entry, looked up): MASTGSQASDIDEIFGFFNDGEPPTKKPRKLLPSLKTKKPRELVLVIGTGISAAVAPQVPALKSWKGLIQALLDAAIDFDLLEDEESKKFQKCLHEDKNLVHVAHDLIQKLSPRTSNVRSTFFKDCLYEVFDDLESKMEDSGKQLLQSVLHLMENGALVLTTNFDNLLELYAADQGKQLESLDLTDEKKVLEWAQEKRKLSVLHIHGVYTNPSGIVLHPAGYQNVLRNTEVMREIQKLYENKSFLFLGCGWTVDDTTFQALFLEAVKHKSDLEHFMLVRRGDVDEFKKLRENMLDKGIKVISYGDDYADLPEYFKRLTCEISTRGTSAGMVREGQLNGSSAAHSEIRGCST
inactive: [1] 0.099 | crizotinib -0.169 | [2] -0.007 | [3] 0.107 | gandotinib -0.101 | tozasertib 0.019 | doramapimod -0.003 | ispinesib 0.046

DDX27 (UniProt Q96GQ7)
inactive: [1] -0.039 | crizotinib -0.037 | [2] -0.064 | [3] 0.37 | duvelisib -0.145 | gandotinib 0.073 | tozasertib -0.12 | [4] 0.071 | doramapimod 0.135 | ispinesib 0.004

EGR1 (UniProt P18146)
inactive: [1] 0.063 | [2] 0.259 | [3] -0.518 | gandotinib -0.536 | tozasertib -0.131 | ispinesib 0.36

EIF4G3 isoform 3 (UniProt O43432)
inactive: [1] 0.053 | crizotinib -0.106 | [3] 0.074 | duvelisib -0.082 | tozasertib -0.013 | [4] 0.075 | doramapimod 0.013 | ispinesib -0.02
